Experiment [1] deals with TAB109. In words: qHTS profiling for inhibitors of Plasmodium falciparum proliferation (AID 504749). Further: potency means the concentration at half of the fitted maximal effect. The note with it: P. falciparum in erythrocytes, SYBR Green DNA, 72 h; series mostly up to 28.7 µM. The method, boiled down:
(§1)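 P. falciparum-infected erythrocytes (0.3% parasitemia, 2.5% hematocrit) incubated with compound 72 h at 37 C, 5% CO2. Parasite DNA detected by SYBR Green after lysis, overnight at room temperature; normalised to 0.29 uM artemisinin and DMSO.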

The test system of experiment [2] is TAB113. Described as above. The note with it: P. falciparum in erythrocytes, SYBR Green DNA, 72 h; series mostly up to 28.7 µM. In outline:
as §1

The test system of experiment [3] is TAB165. Described as above. The conditions noted are these: P. falciparum in erythrocytes, SYBR Green DNA, 72 h; series mostly up to 28.7 µM. The method, boiled down: as §1
Experiment [4] deals with CRL-7250. In words: Cytotoxic Profiling of Annotated Libraries Using Quantitative High-Throughput Screening (AID 1296008). Further: potency means the concentration at half of the fitted maximal effect. On max response: on the % scale 0 is the no-effect control and ±100 the full control effect. The conditions noted are these: Five cell lines viability, CellTiter-Glo ATP luminescence, 48-72 h; max response: active compounds read low. The method, boiled down: (§2)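 Cells exposed to compounds for 48 or 72 hr at 37 degrees Celsius. Viability read as ATP-coupled luminescence with CellTiter-Glo after 10 min at room temperature.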
Background: In ATP-based viability assays light output follows the ATP content of the culture.

In experiment [5] the test system is HEK293. Described as above. The note with it: Five cell lines viability, CellTiter-Glo ATP luminescence, 48-72 h; max response: active compounds read low. The method, boiled down:
as §2

Experiment [6] has as its system HaCat. The description is as above. The note with it: Five cell lines viability, CellTiter-Glo ATP luminescence, 48-72 h; max response: active compounds read low. The method, boiled down: as §2
Experiment [7] deals with NIH3T3. Described as above. The conditions noted are these: Five cell lines viability, CellTiter-Glo ATP luminescence, 48-72 h; max response: active compounds read low. The method, boiled down:
as §2

The subject of experiment [8] is KB-3-1. Described as above. The note with it: Five cell lines viability, CellTiter-Glo ATP luminescence, 48-72 h; max response: active compounds read low. The method, boiled down:
as §2

The subject of experiment [9] is HACAT. As to the kind of experiment: qHTS assay to identify novel small-molecules to repurpose for Merkel cell carcinoma treatment (AID 1296009). The note with it: MCC and control cell lines, CellTiter-Glo viability, 72 h; series mostly up to 44.8 µM. In outline: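 Cells were treated for 72 hr at 37 degree celsius with compounds in 8- or 11-point dose response. Viability was read by CellTiter-Glo luminescence, normalized to no-cell (cytotoxicity) and DMSO controls.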
Background: Quantitative high-throughput screening tests each substance at several concentrations.

Experiment [10] has as its system W2. As to the kind of experiment: qHTS profiling for inhibitors of Plasmodium falciparum proliferation (AID 504749). Further: potency means the concentration at half of the fitted maximal effect. The note with it: P. falciparum in erythrocytes, SYBR Green DNA, 72 h; series mostly up to 28.7 µM. The method, boiled down: as §1

Each structure is given as a SMILES string. “And” between values parts separate entries of the source, which are not always exact repeats. Equal values may be shown once. Records with an inconclusive call do not appear. The source holds several records for some structures; these can differ, active in one and inactive in another. Unmarked numbers belong to inactive results. The source made the active and inactive calls. The call rests on the fitted dose curve; in most records, active means well fitted inhibition curve with a large enough effect; inconclusive means small, poorly fitted or top-dose-only effect; inactive means flat fitted curve, though single readings scatter.
Further: nearly all actives have a fitted effect of over 60% in size.

Take `COC(=O)Nc1nc2ccc(C(=O)c3cccs3)cc2[nH]1`: the Potency result in [1], in [2] and in [3] was “inactive” throughout. Further, the Potency was 46.9 nM (active) and 188 nM (active) in experiment [4]; 0.0944 µM (active) in experiment [5]; 168 nM (active) in experiment [7]. Also, the max response in [6] was 3.37% and -11.6%.

With `Nc1c2c(nc3ccccc13)CCCC2`, the values for the Potency in experiment [1] and in experiment [6] were 8.91 µM (active) and 26.4 µM (active), respectively. For the same compound, the Potency result in experiment [2] is “inactive”. Also, the result in [4], in [6], in [8], in [7] and in experiment [9] was inactive.

For `COc1ccccc1OCCNCC(O)COc1cccc2[nH]c3ccccc3c12` (stereo not drawn), the Potency in [1] was 10 µM (active); in [2], 10 µM (active); in [10], 4.78 µM (active). Moreover, the max response is 3.53% and -0.382% in [4]; -11.1% in experiment [6]; 1.19% and -0.545% in [8]; -1.47% and -25.5% in [7]. Besides, the result in [6] and in experiment [9] was inactive.

Take `CCC1(c2ccccc2)C(=O)NCNC1=O`: the Potency entry in experiment [1], in [2], in experiment [3] and in experiment [10] was “inactive” in each case.

Consider `OCCN(CCO)c1nc(N2CCCCC2)c2nc(N(CCO)CCO)nc(N3CCCCC3)c2n1`, for which, in [9], the call was inactive.

Turning to `O=c1[nH]cc(F)c(=O)[nH]1`, the Potency is 11.8 µM (active) in [5]; 3.76 µM (active) and 2.96 µM (active) in experiment [7].

For `O=C(c1ccc(OCCN2CCCCC2)cc1)c1c(-c2ccc(O)cc2)sc2cc(O)ccc12`, the Potency in experiment [1] is 7.94 µM (active); in experiment [2], 5.01 µM (active); in [3], 2.82 µM (active); in experiment [10], 3.01 µM (active); in experiment [6] it was 16.8 µM (active); in experiment [7], 18800 nM (active). Also, the result in experiment [4], in experiment [6] and in experiment [9] was inactive. For the same compound, the max response in [7] is -12.5%.

Consider `CC(COc1ccccc1)N(CCCl)Cc1ccccc1` (stereo not drawn), for which the Potency in experiment [10] is 6.01 µM (active).

As for `CC(C)NCC(O)c1ccc(O)c(O)c1` (stereo not drawn), the Potency result in [1], in experiment [2], in experiment [3] and in experiment [10] was “inactive” each time. For the same compound, the max response in [4] is 0.851%; in experiment [6], 3.14% and -18%; in experiment [7], -0.342% and -6.04%.

As for `CC12CC3CC(C)(C1)CC(N)(C3)C2`, the Potency entry in experiment [1], in experiment [2] and in experiment [3] was “inactive” throughout. In addition, the call in experiment [4] was inactive. The max response in experiment [5] was -1.65% and -16.7%; in [6], 0.352% and -2.07%; in experiment [7], 1.33% and -0.312%.

As for `COc1ccccc1OCC(O)CN1CCN(CC(=O)Nc2c(C)cccc2C)CC1` (stereo not drawn), the Potency result in [1], in [2], in experiment [3] and in experiment [10] was “inactive” each time. Also, the max response in [5] was 1.75%; in [6] it was -0.555%; in [7], -5.09%. For the same compound, the compound was called inactive in [5], in [6], in experiment [7] and in experiment [9].

For the compound `CN(C)CCCN1c2ccccc2CCc2ccc(Cl)cc21`, the Potency is 1.9 µM (active) in experiment [10]; 13.2 µM (active) and 8.41 µM (active) in experiment [5]. Moreover, the values for the max response in experiment [4] and in experiment [7] were -24.3% and -22.1%, respectively. Further, the compound was classed as inactive in experiment [6] and in experiment [9].

Regarding `COc1cc2nc(N3CCN(C(=O)C4COc5ccccc5O4)CC3)nc(N)c2cc1OC` (stereo not drawn), the max response is -6.13% in [6]; 19.6% and -6.62% in experiment [8]; -16.5% in [7]. Besides, the result in experiment [6], in [7] and in [9] was inactive.

Regarding `Clc1ccc2c(c1)C(N1CCNCC1)=Nc1ccccc1O2`, the Potency in experiment [10] was 5.36 µM (active); in experiment [5], 20.6 µM (active). For the same compound, the max response in [4] is -6.06% and -6.64% and -8.49%; in experiment [7], 4.64% and 1.82% and -2.71%. The result in experiment [6] and in [9] was inactive.

`Cc1cn([C@H]2C[C@H](N=[N+]=[N-])[C@@H](CO)O2)c(=O)[nH]c1=O`: the Potency entry in experiment [1], in experiment [2], in experiment [3] and in experiment [10] was “inactive” in each case.

Turning to `CC#C[C@]1(O)CC[C@H]2[C@@H]3CCC4=CC(=O)CCC4=C3[C@@H](c3ccc(N(C)C)cc3)C[C@@]21C`, the Potency in experiment [1] was 11.2 µM (active); in experiment [2], 8.91 µM (active); in experiment [3], 6.31 µM (active); in experiment [10], 6.75 µM (active); in [5], 9.35 µM (active). In addition, the max response is -15.2% in experiment [4]; -29.4% and -8.42% in experiment [6]; -20.2% and -3.41% in experiment [7].

In the case of `CC(C)C(=O)Nc1ccc([N+](=O)[O-])c(C(F)(F)F)c1`, the Potency result in experiment [1], in experiment [2], in experiment [3] and in experiment [10] was “inactive” throughout. In addition, the max response in experiment [4] is -19.8%; in [8], -17.3% and -13.1%; in experiment [7], -15.1%. The outcome in experiment [6], in [7] and in experiment [9] was inactive.

For `COc1cc2nc(N3CCN(C(=O)c4ccco4)CC3)nc(N)c2cc1OC`, the max response was -3.1% in experiment [6] and -23.2% in experiment [7].

On to `CC1(CN2CCC(n3c(=O)[nH]c4ccccc43)CC2)OCc2ccccc2-n2cccc21` (stereo not drawn), for which the Potency in experiment [3] was 8.91 µM (active); in experiment [10] it was 7.57 µM (active). Further, the max response is -0.873% and 0.74% in experiment [4]; -8% in [6]; -0.569% and -13.1% in [7]. In addition, the call in [6] and in experiment [9] was inactive.

Turning to `CS(=O)(=O)CCNCc1ccc(-c2ccc3ncnc(Nc4ccc(OCc5cccc(F)c5)c(Cl)c4)c3c2)o1`, the Potency result in experiment [1], in experiment [2], in [3] and in [10] was “inactive” each time. For the same compound, the call in experiment [4] was inactive. Further, the Potency was 4.18 µM (active) and 6.68 µM (active) and 9.2 µM (active) in [5]; 46.9 nM (active) and 266 nM (active) in [6]. In addition, in experiment [7], the max response was -52.4%.

Regarding `CS(=O)(=O)Nc1ccc([N+](=O)[O-])cc1Oc1ccccc1`, the Potency result in experiment [1], in [2], in [3] and in experiment [10] was “inactive” throughout. The max response in [4] was -4.36% and 1.83%; in [5], -3.19%; in [6], 1.46%; in experiment [7], 4.35% and -5.34%.

Take `O=C(Nc1ccc([N+](=O)[O-])cc1Cl)c1cc(Cl)ccc1O`: the Potency in [2] is 0.708 µM (active); in experiment [3], 0.355 µM (active); in [10], 0.953 µM (active).

In the case of `C[C@@H]1CC(=O)NN=C1c1ccc(NN=C(C#N)C#N)cc1`, the compound was called inactive in [4]. In experiment [6], the Potency is 18.7 µM (active); the max response was -5.36% and -8.18%.

Values taken from PubChem BioAssay (NCATS).
